This is part of a sample that, as a whole, favours compounds with a hit. Of some 83,000 tested, about 20% had one in any assay.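 96-well plates, one dose, 48 hours. Percent growth reported; active if below 10.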 Unmarked numbers belong to inactive results. Activity calls are given as the source filed them.
test system: NCI-H460 lung; experiment: NCI-60 one-dose screen, 48 h (100 = growth as untreated, 0 = no growth, -100 = all killed); settings: 10 µM unless noted
Protocol: Growth inhibition of the NCI-H460 human Non-Small Cell Lung tumor cell line is measured as a screen for anti-cancer activity. Cells are grown in 96 well plates and exposed to the test compound for 48 hours. Compounds are tested at a single concentration, which is 10^-5 M for most compounds. The reported endpoint is percent growth (GI% or GIPRCNT), where numbers from 0 - 100% represent growth inhibition, and numbers from -100% - 0 represent cell death. For example, a value of 40 represents 60% growth inhibition. A value of 0 means no net growth occurred over the course of the experiment. A value of -40 indicates 40% of cells at the beginning of the experiment died by the end of the experiment. A value of -100 means all cells are dead at the end of the experiment.
NCI-60 Human Tumor Cell Lines Screen was performed using the standard one-dose NCI protocol, which is described in more detail at https://dtp.cancer.gov/discovery_development/nci-60/default.htm.
Compounds with GIPRCNT values below 10 were considered active. Activity score was based on GIPRCNT using the following formula: […]
Score is 0 for GIPRCNT values of 100 or above, 50 for GIPRCNT values of 0, and 100 for GIPRCNT values of -100.

**Q.** With CCCCS(=O)(=O)c1cc(Nc2ccc(O)c3c2C(=O)c2ccccc2C3=O)ccc1C as the compound, how does the growth read?
**A.** 14.9%

**Q.** With N=C(N)N=Nc1ccc(NN=C(N)N)c2ccccc12 as the compound, how does the growth read?
**A.** 108%

**Q.** Which growth does the source give for C#CCCCCCCC[C@@H]1OC(=O)[C@H]([C@@H](C)CC)NC(=O)[C@H]([C@@H](C)CC)NC(=O)CC(=O)[C@@H]1C here?
**A.** 103%

**Q.** How did the growth turn out when CC(O)c1cc[cH-]c1.[Fe+2].c1cc[cH-]c1 (stereo not given) was run?
**A.** 114%

**Q.** COC(=O)C(Cc1cnc[nH]1)N1CC(=O)N2[C@@H](c3ccccc3)SC[C@H]2C1=O (stereo not given in full) was tested. Which growth did it give?
**A.** 109%

**Q.** For c1ccc(-c2cn3ccnc3c(-c3ccc4ncn(C5CCCCC5)c4c3)n2)cc1, which growth is on record?
**A.** 62.2%

**Q.** For O=C(/C=C\c1ccccc1Cl)c1ccccc1, which growth is on record?
**A.** 95.4%

**Q.** Which growth does the source give for COc1ccc(/C=C2\CCCC3=C2N=C2SC=NN2C3c2ccc(OC)c(OC)c2)cc1OC (stereo not given) here?
**A.** 44%

**Q.** How did the growth turn out when CC1C(=O)CCCC1=O was run?
**A.** 120%

**Q.** How did the growth turn out when O=S(=O)(O)CCI was run?
**A.** 104%

**Q.** Which growth does the source give for O=Nc1c(-c2c(O)[nH]c3cc(Br)ccc23)[nH]c2ccccc12 here?
**A.** -72.8% (active)

**Q.** With O=CN/N=C/c1ccc(Cl)c([N+](=O)[O-])c1 as the compound, how does the growth read?
**A.** 8.54% (active)

**Q.** Which growth does the source give for O=C(Nc1ccc(-n2cc(-c3ccncc3)c(-c3ccc(Cl)c(O)c3)n2)cc1)Nc1cc(C(F)(F)F)cc(C(F)(F)F)c1 here?
**A.** 5.79% (active)

**Q.** O=C(Nn1cnc2ccccc21)N1CCCC1 was tested. Which growth did it give?
**A.** 117%

**Q.** For COc1ccc(Cn2cc3c(c2)-c2oncc2CC3)cc1OC, which growth is on record?
**A.** 1.13% (active)

**Q.** O=Nc1ccc(O)c2ccccc12 was tested. Which growth did it give?
**A.** 96.7%

**Q.** COC(=O)c1cc(Nc2ccc(O)c3c2C(=O)c2c([N+](=O)[O-])ccc(O)c2C3=O)cc(C(=O)OC)c1 was tested. Which growth did it give?
**A.** 55.7%

**Q.** How did the growth turn out when O=C1Nc2c(c(=O)n(-c3ccccc3)c3ccccc23)C(c2ccc(Cl)cc2)N1 (stereo not given) was run?
**A.** 47.7%

**Q.** With CCNc1nnc(COc2ccc(CNC(=O)CCCC/C=C/C(C)C)cc2OC)o1 as the compound, how does the growth read?
**A.** 103%

**Q.** How did the growth turn out when O=c1c2c(c3ccccc3n1-c1ccccc1)NC(=S)NC2c1ccc(Cl)cc1 (stereo not given) was run?
**A.** 2.25% (active)

**Q.** For CCOc1ccc2nc3ccc(Cl)cc3nc2c1, which growth is on record?
**A.** 95.9%

**Q.** Which growth does the source give for C[C@H]1C[C@@H](n2cnc3c(N)nccc32)[C@H](O)[C@@H]1O here?
**A.** 80.8%

**Q.** Which growth does the source give for CC(C)OC(=O)Nn1cnc2ccccc21 here?
**A.** 114%

**Q.** With CC1(C)N=C(N)N=C(N)N1c1cccc(CCCCOc2ccccc2)c1 as the compound, how does the growth read?
**A.** 4.82% (active)

**Q.** How did the growth turn out when C=C(C)C(C(=O)OCC)(C(=O)OCC)C(C)C was run?
**A.** 106%

**Q.** Which growth does the source give for COC(=O)c1ccc(C(=Nc2ccc(N(C)C(=O)CN3CCN(C)CC3)cc2)c2c(O)[nH]c3ccc(C(=O)OC)cc23)cc1 here?
**A.** 43.7%

**Q.** With CCCCCCC(C)N(CC(C)(C)O)C(=O)c1ccc([N+](=O)[O-])cc1 (stereo not given) as the compound, how does the growth read?
**A.** 105%

**Q.** For Cc1ccnc2c(NC(C)CCCN)cc(O)c(O)c12 (stereo not given), which growth is on record?
**A.** 115%

**Q.** CC1=NN(c2cccc(Cl)c2)C(=O)/C1=C\c1cn(-c2nc(N3CCOCC3)nc(N3CCOCC3)n2)c2ccccc12 was tested. Which growth did it give?
**A.** 112%

**Q.** For COc1ccc(C2C3(C#N)C(N)=NC(=C(C#N)C#N)C23C#N)cc1OC (stereo not given), which growth is on record?
**A.** 119%

**Q.** COc1ccc(NC(=O)/C=C(C)/C=C/C=C(C)/C=C/C2=C(C)CCCC2(C)C)cc1 was tested. Which growth did it give?
**A.** 30.6%

**Q.** For Oc1ccc(Br)cc1/C=N/NC(=S)NC12CC3CC(CC(C3)C1)C2, which growth is on record?
**A.** 2.18% (active)

**Q.** For Cc1c(O)c(N=Nc2ccc(C(=O)O)c(O)c2)c2ccccc2c1O, which growth is on record?
**A.** 96.7%

**Q.** Which growth does the source give for COCn1c(C(=O)OC)cc2oc(/C=C3/SC(=S)N(N)C3=O)cc21 here?
**A.** 105%

**Q.** With Cc1ccc(C(=O)C(Br)C(Br)c2ccccc2)cc1 (stereo not given) as the compound, how does the growth read?
**A.** 101%

**Q.** How did the growth turn out when COc1cc(-c2c3c(cn2CCN2CCCCC2)-c2oncc2CC3)cc(OC)c1OC was run?
**A.** 101%

**Q.** Which growth does the source give for CC(=N\N=C(N)N)/C(=N/N=C(N)N)c1ccccc1 here?
**A.** 93.3%

**Q.** For CC(C)(C)c1cc(C[P+](c2ccc(Cl)cc2)(c2ccc(Cl)cc2)c2ccc(Cl)cc2)cc(C(C)(C)C)c1O, which growth is on record?
**A.** 94.9%

**Q.** Which growth does the source give for CC(=O)Nc1ccc(CC#N)cc1Br here?
**A.** 101%

**Q.** How did the growth turn out when Cc1nc(NC(=O)NC2CCCCC2)sc1C(=O)NN was run?
**A.** 112%
